Calls of active or inactive are those of the source. Unless noted, calls come from the whole dose curve; as a rule, active = well fitted curve in the direction sought with a large enough effect in the repeat runs; inconclusive = weak or mixed curves; inactive = no such curve, though single readings can be large; an effect the other way counts as inactive or inconclusive.
What was measured:
[1] = qHTS assay to identify small molecule antagonists of the thyroid receptor (TR) signaling pathway - cell viability counter screen (AID 743064); note: nearly all actives have a fitted effect of over 50% in size
Summary of the method: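 Counter screen for cytotoxicity: compound plus T3 (1 nM final) on GH3.TRE-Luc cells, 23.5 h at 37 °C, then fluorescence viability readout with CellTiter-Fluor.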

[2] = qHTS assay to identify small molecule antagonists of the thyroid receptor (TR) signaling pathway (AID 743065); note: series mostly up to about 70 µM; nearly all actives have a fitted effect of over 55% in size
Summary of the method: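 Antagonism measured as loss of luciferase signal in GH3 cells stably carrying a TRE-luciferase reporter, co-treated with compound and T3 (1 nM final) for 23.5 h at 37 C. Viability was read in the same well by CellTiter-Fluor.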

[3] = test system: thyroid hormone receptor (rat, GH3 cells); assay: qHTS assay to identify small molecule agonists of the thyroid receptor (TR) signaling pathway (AID 743066; calls by dose curve)
[4] = biological target: Estrogen receptor (Homo sapiens) (UniProt P03372); assay: qHTS assay to identify small molecule antagonists of the estrogen receptor alpha (ER-alpha) signaling pathway (AID 743069; active = well fitted curve in the direction sought with a large enough effect in the signal ratio in the repeat runs, not every such curve was filed as active; inconclusive = weak or mixed curves, or effect the other way; inactive = no such curve, though single readings can be large or run the other way; the % refers to the signal ratio; note: potency is the fitted concentration of half-maximal effect)
Summary of the method: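 ER-alpha-UAS-bla GripTite HEK293 line; 2% charcoal-stripped FBS overnight; plated, 4 hr 37C/5% CO2; cpd in DMSO + 17beta-estradiol, 18 hr 37C; LiveBLAzer B/G FRET substrate 2 hr RT; fluorescence intensity.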

[5] = qHTS assay to identify small molecule antagonists of the estrogen receptor alpha (ER-alpha) signaling pathway - cell viability counter screen (AID 743074; calls by dose curve;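 note: HEK293 cells carrying ER-alpha-UAS-bla reporter stimulated with 17beta-estradiol; nearly all actives have a fitted effect of over 45% in size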)
[6] = biological target: Estrogen receptor (Homo sapiens) (UniProt P03372); assay: qHTS assay to identify small molecule agonists of the estrogen receptor alpha (ER-alpha) signaling pathway (AID 743075; calls by dose curve;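 note: HEK293 GripTite cells with ER-alpha and UAS-driven beta-lactamase reporter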; note: potency is the fitted concentration of half-maximal effect)
[7] = biological target: Estrogen receptor (Homo sapiens) (UniProt P03372); assay: qHTS assay to identify small molecule agonists of the estrogen receptor alpha (ER-alpha) signaling pathway using the BG1 cell line (AID 743079); note: nearly all actives have a fitted effect of over 20% in size; note: potency is the fitted concentration of half-maximal effect
[8] = qHTS assay to identify small molecule antagonists of the estrogen receptor alpha (ER-alpha) signaling pathway using the BG1 cell line (AID 743080; calls by dose curve;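 note: BG1 cells stimulated with 17beta-estradiol alongside compound; series mostly up to about 70 µM; nearly all actives have a fitted effect of over 25% in size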)
Summary of the method: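 Readout is ONE-Glo luminescence, taken 30 min at room temperature after reagent addition, preceded by a CellTiter-Fluor viability read; BG1-Luc-4E2 cells had received compound and 17beta-estradiol for 21.5 h at 37 C.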

[9] = qHTS assay to identify small molecule antagonists of the estrogen receptor alpha (ER-alpha) signaling pathway using the BG1 cell line - cell viability counter screen (AID 743081);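 note: compound given together with 17beta-estradiol as the ER stimulus; series mostly up to about 70 µM; nearly all actives have a fitted effect of over 45% in size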
Aromatase (Homo sapiens) = Aromatase (Homo sapiens) (UniProt P11511); assay: qHTS assay to identify aromatase inhibitors (AID 743083); note: series mostly up to about 70 µM; nearly all actives have a fitted effect of over 55% in size
[10] = qHTS assay to identify aromatase inhibitors - cell viability counter screen (AID 743084);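 note: cells stimulated with testosterone during compound exposure; nearly all actives have a fitted effect of over 55% in size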
[11] = biological target: Aryl hydrocarbon receptor (Homo sapiens) (UniProt P35869); assay: qHTS assay to identify small molecule that activate the aryl hydrocarbon receptor (AhR) signaling pathway (AID 743085);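 note: HG2L7.5c1 human HepG2 liver cells with stably integrated DRE-driven firefly reporter; series mostly up to about 70 µM; nearly all actives have a fitted effect of over 15% in size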
Summary of the method: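 Measured in HG2L7.5c1 cells: CellTiter-Fluor signal (30 min incubation, 37C) for viability, then luciferase luminescence (30 min, room temperature). Compound contact time was 24 h at 37C, following a 5 h pre-incubation.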

[12] = biological target: Peroxisome proliferator-activated receptor gamma (Homo sapiens) (UniProt P37231); assay: qHTS assay to identify small molecule agonists of the peroxisome proliferator-activated receptor gamma (PPARg) signaling pathway (AID 743094; active = well fitted activation curve with a large enough effect in the signal ratio in the repeat runs, not every such curve was filed as active; inconclusive = weak or mixed curves, or effect the other way; inactive = no such curve, though single readings can be large or run the other way; the % refers to the signal ratio)
Summary of the method: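 Compounds dissolved in DMSO were added to PPARg UAS-bla HEK293H cells for 17 h at 37C, and reporter expression was quantified by fluorescence intensity after 1 h with LiveBLAzer B/G FRET substrate.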

[13] = qHTS assay to identify small molecule antagonists of the peroxisome proliferator-activated receptor gamma (PPARg) signaling pathway - cell viability counter screen (AID 743194); note: nearly all actives have a fitted effect of over 55% in size
Summary of the method: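 Viability was measured as CellTiter-Glo luminescence in GeneBLAzer PPARg UAS-bla HEK293H cells. These cells had been exposed 17 h at 37 C to compounds together with rosiglitazone at 50 nM final, with the beta-lactamase readout taken in the same wells.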

[14] = qHTS assay for small molecule agonists of the antioxidant response element (ARE) signaling pathway (AID 743202; active = well fitted activation curve with a large enough effect in the signal ratio in the repeat runs, not every such curve was filed as active; inconclusive = weak or mixed curves, or effect the other way; inactive = no such curve, though single readings can be large or run the other way; the % refers to the signal ratio)
Summary of the method: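 Quantitative high-throughput format in HepG2 cells bearing an integrated ARE-beta-lactamase reporter. Compound exposure lasted 16 h at 37 C, and fluorescence was read 2 h after adding LiveBLAzer B/G substrate at room temperature.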

[15] = qHTS assay for small molecule agonists of the antioxidant response element (ARE) signaling pathway - cell viability counter screen (AID 743203; calls by dose curve; note: nearly all actives have a fitted effect of over 55% in size)
Summary of the method: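 Following 16 hrs of compound treatment at 37C, HepG2 cells with an ARE-controlled beta-lactamase gene were lysed with CellTiter-Glo. Luminescence was read after 30 min at room temperature.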

[16] = qHTS assay for small molecule activators of the heat shock response signaling pathway - cell viability counter screen (AID 743209); note: nearly all actives have a fitted effect of over 50% in size
Summary of the method: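 Readout: CellTiter-Glo luminescence, 30 min at room temperature. System: HSE-bla HeLa cells, 1500/well, plated overnight. Treatment: compounds in DMSO, 5 h at 37 C.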

[17] = qHTS assay for small molecule activators of the heat shock response signaling pathway (AID 743210; active = well fitted activation curve with a large enough effect in the signal ratio in the repeat runs, with a control signal flat, not every such curve was filed as active; inconclusive = weak or mixed curves; the % refers to the signal ratio;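 note: HeLa cells with beta-lactamase reporter driven by heat shock elements; series mostly up to about 63 µM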)
Summary of the method: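 HeLa HSE-bla cells, overnight plating; cpd in DMSO 5 h, 37 C; LiveBLAzer B/G FRET substrate 2.5 h RT; fluorescence intensity read.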

[18] = qHTS assay to identify small molecule that activate the aryl hydrocarbon receptor (AhR) signaling pathway - cell viability counter screen (AID 743086);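 note: HepG2 liver cells carrying the AhR DRE luciferase reporter; series mostly up to about 70 µM; nearly all actives have a fitted effect of over 45% in size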
Summary of the method: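 Cytotoxicity counter screen: CellTiter-Fluor signal (30 min, 37 C) in 4000 HepG2 cells/well carrying the DRE-luciferase reporter, following 24 h compound exposure at 37 C.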

[19] = biological target: Peroxisome proliferator-activated receptor gamma (Homo sapiens) (UniProt P37231); assay: qHTS assay to identify small molecule antagonists of the peroxisome proliferator-activated receptor gamma (PPARg) signaling pathway (AID 743191; calls by dose curve; note: series mostly up to about 63 µM; nearly all actives have a fitted effect of over 30% in size)
Summary of the method: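 Beta-lactamase reporter under UAS control in HEK293H PPARg-bla cells; compound treatment 17 h at 37C. Read-out: fluorescence intensity after 1 h room-temperature incubation with LiveBLAzer B/G FRET substrate.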

Measured: Potency

Sequence of Peroxisome proliferator-activated receptor gamma (Homo sapiens) (P37231 whole entry, looked up): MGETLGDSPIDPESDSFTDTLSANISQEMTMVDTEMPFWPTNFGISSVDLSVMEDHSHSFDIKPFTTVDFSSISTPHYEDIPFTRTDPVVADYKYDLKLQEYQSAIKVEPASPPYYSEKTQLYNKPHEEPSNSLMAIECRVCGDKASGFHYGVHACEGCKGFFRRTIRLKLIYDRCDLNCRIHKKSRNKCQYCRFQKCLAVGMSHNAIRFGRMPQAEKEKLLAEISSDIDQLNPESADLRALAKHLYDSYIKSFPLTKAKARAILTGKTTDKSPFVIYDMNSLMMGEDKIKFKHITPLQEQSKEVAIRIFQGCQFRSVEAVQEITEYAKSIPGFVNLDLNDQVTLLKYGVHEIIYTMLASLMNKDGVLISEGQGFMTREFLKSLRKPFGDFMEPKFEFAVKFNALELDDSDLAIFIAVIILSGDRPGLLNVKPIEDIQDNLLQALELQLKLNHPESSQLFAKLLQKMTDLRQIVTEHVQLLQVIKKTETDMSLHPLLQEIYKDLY
Sequence of Aromatase (Homo sapiens) (P11511 whole entry, looked up): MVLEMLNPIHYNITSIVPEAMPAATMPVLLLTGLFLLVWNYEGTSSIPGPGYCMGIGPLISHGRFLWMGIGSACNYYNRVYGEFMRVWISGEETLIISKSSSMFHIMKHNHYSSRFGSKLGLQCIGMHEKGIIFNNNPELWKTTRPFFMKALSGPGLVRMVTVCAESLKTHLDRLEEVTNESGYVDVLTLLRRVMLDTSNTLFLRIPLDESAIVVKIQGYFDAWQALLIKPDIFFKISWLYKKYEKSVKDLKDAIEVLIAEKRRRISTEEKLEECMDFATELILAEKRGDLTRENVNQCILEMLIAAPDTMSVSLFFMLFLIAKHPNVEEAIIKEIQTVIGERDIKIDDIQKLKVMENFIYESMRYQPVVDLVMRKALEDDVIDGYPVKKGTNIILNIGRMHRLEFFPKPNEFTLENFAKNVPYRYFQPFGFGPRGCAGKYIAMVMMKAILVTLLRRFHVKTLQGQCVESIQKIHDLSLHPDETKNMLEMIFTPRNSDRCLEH
Sequence of Estrogen receptor (Homo sapiens) (P03372 whole entry, looked up): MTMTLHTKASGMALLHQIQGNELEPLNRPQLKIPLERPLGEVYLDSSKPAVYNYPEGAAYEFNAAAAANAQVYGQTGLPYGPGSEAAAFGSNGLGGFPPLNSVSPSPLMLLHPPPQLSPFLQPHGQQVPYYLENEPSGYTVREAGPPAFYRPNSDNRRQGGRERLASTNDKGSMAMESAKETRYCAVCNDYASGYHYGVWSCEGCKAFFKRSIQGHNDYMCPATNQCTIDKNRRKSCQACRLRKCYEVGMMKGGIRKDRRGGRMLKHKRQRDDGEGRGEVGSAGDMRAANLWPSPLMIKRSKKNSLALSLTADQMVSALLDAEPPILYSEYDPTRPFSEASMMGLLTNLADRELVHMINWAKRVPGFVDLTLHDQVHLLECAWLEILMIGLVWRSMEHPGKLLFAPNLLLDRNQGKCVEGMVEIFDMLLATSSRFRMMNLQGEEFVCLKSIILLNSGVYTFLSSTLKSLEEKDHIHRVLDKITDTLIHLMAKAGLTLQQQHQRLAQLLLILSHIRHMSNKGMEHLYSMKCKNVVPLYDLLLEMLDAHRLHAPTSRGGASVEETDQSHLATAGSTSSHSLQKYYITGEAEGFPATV
Sequence of Aryl hydrocarbon receptor (Homo sapiens) (P35869 whole entry, looked up): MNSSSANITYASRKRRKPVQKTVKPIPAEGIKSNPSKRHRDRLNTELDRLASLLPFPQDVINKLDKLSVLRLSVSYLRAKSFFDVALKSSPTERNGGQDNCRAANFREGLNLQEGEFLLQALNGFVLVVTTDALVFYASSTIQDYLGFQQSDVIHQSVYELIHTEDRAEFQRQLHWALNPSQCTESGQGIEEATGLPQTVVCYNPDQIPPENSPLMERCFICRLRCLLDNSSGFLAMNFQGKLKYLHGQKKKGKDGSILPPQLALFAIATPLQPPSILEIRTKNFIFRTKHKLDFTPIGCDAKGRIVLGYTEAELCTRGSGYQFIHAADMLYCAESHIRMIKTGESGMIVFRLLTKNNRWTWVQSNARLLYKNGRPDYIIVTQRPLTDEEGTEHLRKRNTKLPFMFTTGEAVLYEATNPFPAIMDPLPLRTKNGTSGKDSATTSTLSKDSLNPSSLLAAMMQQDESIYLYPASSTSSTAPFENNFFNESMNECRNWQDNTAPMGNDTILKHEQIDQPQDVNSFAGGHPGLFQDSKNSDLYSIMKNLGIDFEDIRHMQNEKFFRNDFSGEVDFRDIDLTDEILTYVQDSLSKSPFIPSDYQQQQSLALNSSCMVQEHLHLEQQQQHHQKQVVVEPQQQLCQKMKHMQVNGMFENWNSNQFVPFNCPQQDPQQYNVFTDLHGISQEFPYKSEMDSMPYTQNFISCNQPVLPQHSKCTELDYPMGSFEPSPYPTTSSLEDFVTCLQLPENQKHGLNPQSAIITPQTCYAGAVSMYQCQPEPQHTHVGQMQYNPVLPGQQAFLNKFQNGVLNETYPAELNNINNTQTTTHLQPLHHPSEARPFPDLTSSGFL

CC/C=C\CCCCO
not listed: [18] | [19]
inactive: all other assays above

CCCCc1ccc2cccc(S(=O)(=O)O)c2c1
not listed: [8]
inactive: all other assays above

CCCc1ccc(N)cc1
not listed: [8]
inactive: all other assays above

CC(C)COC(=O)c1ccccc1O
not listed: Aromatase (Homo sapiens) | [11]
inactive: all other assays above

CCCCCCOC(=O)c1ccccc1O
not listed: [7] | [19]
inactive: all other assays above

NCCN1CCNC1=O
not listed: [8] | [18]
inactive: all other assays above

CCCCc1ccc(N)cc1
not listed: [7] | [8] | [13]
inactive: all other assays above

CNc1ncnc2nc[nH]c12
not listed: [8] | [14] | [19]
inactive: all other assays above

OCCN1C[C@H](O)[C@@H](O)[C@H](O)[C@H]1CO
not listed: [8] | [14]
inactive: all other assays above

CC(C)COC(=O)C(C)C
not listed: [14] | [18] | [19]
inactive: all other assays above

C(=C(c1ccccc1)c1ccccc1)c1ccccc1
active: [4] 54.9 µM [inconclusive] | [6] 7.76 µM [inconclusive] | [7] 2.43 µM
not listed: [8] | [14] | [19]
inactive: all other assays above

C1CCCCCCCCCCC1
not listed: [12] | [18] | [19]
inactive: all other assays above

CC12CCC(CC1=O)C2(C)C (stereo not drawn)
not listed: [8] | [12] | [19]
inactive: all other assays above

COc1nc(C)nc(N)n1
not listed: [7] | [8] | [18]
inactive: all other assays above

CCC(C)(C)C1CCC(OC)CC1 (stereo not drawn)
not listed: [14] | [18]
inactive: all other assays above

CCCCCC[C@@H](CCC)C(=O)O
not listed: [8] | [9] | [14] | [19]
inactive: all other assays above

CCCOc1ccccc1-c1nc2n[nH]nc2c(=O)[nH]1
not listed: [11] | [18] | [19]
inactive: all other assays above
